Screens from PubChem.
RE007 growth inh = less growth of the S. pombe RE007 Vpr strain; S. pombe RE007 Vpr strain, BacTiter-Glo ATP luminescence, 24 h; 360,000 compounds, 0.21% hits; Potency, µM (series often up to 92.2 µM), actives largely listed as inhibitors; active = well fitted falling curve with a large enough effect; inconclusive = small, poorly fitted or top-dose-only effect; inactive = no such curve, though single readings can be large or run the other way; note: nearly all actives have a fitted effect of over 50% in size
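Fission yeast strain RE007, carrying one chromosomally integrated HIV-1 vpr copy, was seeded at OD 0.01 in PMG+AL medium with 23 nL pinned compound. After 24 h at 30 °C and 99% humidity, viability was read by BacTiter-Glo luminescence.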
Sm TGR inh = inhibitors of Schistosoma mansoni thioredoxin glutathione reductase. Q962Y6. purified TGR, DTNB reduction, TNB absorbance 405 nm. Potency, µM (titrated, usually from 114 µM), usual class: inhibitors. 360,000 compounds, 3% hits. AID 485364; note: nearly all actives have a fitted effect of over 60% in size
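Kinetic colorimetric format: TGR-catalysed, NADPH-driven DTNB reduction monitored via TNB absorbance. Enzyme dispensed at 20 nM; compound exposure 15 min at room temperature before reaction start.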
TbPYK inhibitor = T. brucei pyruvate kinase inhibition. Q57TT1. TbPYK enzyme, Kinase-Glo Plus ATP luminescence, 45 min. Potency, µM (doses to about 76.8 µM), most hits filed as inhibitors. 410,000 compounds, 0.12% hits. AID 624173; note: nearly all actives have a fitted effect of over 50% in size
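Screened from lowest to highest concentration, compounds were pinned into TbPYK/substrate mixtures, and ADP (130 uM final) was added. Plates sat at room temperature for 45 min prior to Kinase-Glo Plus detection by luminescence.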
FMDV inh = blocks foot and mouth disease virus | FMDV antiviral cell-based qHTS | Potency, µM (doses to about 57.9 µM), hits mostly inhibitors | 410,000 compounds, 1.2% hits; calls by dose curve; tested in HEK293T cells; note: read-out not given here; nearly all actives have a fitted effect of over 45% in size
Of the large screens only hits and unclear results are named; the others gave an inactive call. In the library only some 3.7% were active in any assay of this set; here they are far more common. Unless noted, calls come from the whole dose curve; as a rule, active = well fitted curve in the direction sought with a large enough effect; inconclusive = small, poorly fitted or top-dose-only effect, or another doubt; inactive = no such curve, though single readings can be large; an effect the other way counts as inactive or inconclusive.

Cc1c(NC(=O)c2c(N)sc3c2CCCC3)c(=O)n(-c2ccccc2)n1C	Sm TGR inh 22.4µM, TbPYK inhibitor inconclusive
O=C(NCC1CCN(Cc2ccc(Cl)cc2)CC1)C1CCCN(c2ncnc3c2nc2n3CCCCC2)C1 (centres undefined)	FMDV inh 10µM
Cc1ccc(CNC(=O)c2cnn3c(C)c(Cc4c(F)cccc4Cl)c(C)nc23)cc1	FMDV inh inconclusive (no result: RE007 growth inh)
Cc1ccc(/C=C/C(=O)Nc2ccccc2C(N)=O)o1	Sm TGR inh 22.4µM, TbPYK inhibitor inconclusive (no result: RE007 growth inh)
CC1=C(C(=O)Nc2ccccc2)C(C(C)C)n2nc(SCc3ccccc3C)nc2N1 (centres undefined)	none (no result: RE007 growth inh)
CCOC(=O)c1ccc(N=c2sc(C(=O)OC)cc(=O)n2-c2ccc(C(=O)OCC)cc2)cc1	FMDV inh 20µM
O=C(c1ccco1)N1CCN(S(=O)(=O)c2ccc(Br)s2)CC1	Sm TGR inh 11.2µM (no result: FMDV inh)
COc1ccc(/C(O)=C2\C(=O)C(=O)N(Cc3ccco3)C2c2cc(OC)ccc2OC)cc1 (centres undefined)	none (no result: FMDV inh)
N#Cc1c(N)nc(SCC(=O)OCc2ccccc2)c(C#N)c1-c1ccco1	none
CCOc1ccc(Cl)cc1/C=C1/C(=O)ON=C1C	Sm TGR inh inconclusive, FMDV inh 39.8µM
CN(Cc1cnccn1)C(=O)CC1C(=O)NCCN1CC(c1ccccc1)c1ccccc1 (centres undefined)	Sm TGR inh 45µM
O=Cc1coc2c(ccc3ccccc32)c1=O	Sm TGR inh 28.2µM (no result: RE007 growth inh, TbPYK inhibitor, FMDV inh)
COc1cccc(CNC(=O)Cn2c(=O)ccc3cc(S(=O)(=O)N4CCCC4)ccc32)c1	none (no result: RE007 growth inh)
CCOc1ccc(-n2c(N)c(C(=O)NCc3ccco3)c3nc4ccccc4nc32)cc1	Sm TGR inh 50.1µM, FMDV inh inconclusive
CC(CC=O)CCCC(C)(C)O (centres undefined)	none (no result: RE007 growth inh, Sm TGR inh, FMDV inh)
CC(/C=N/NC(=O)c1ccccn1)=C\c1ccco1	Sm TGR inh 35.5µM
Cc1ccc(NC(=S)NC(=O)/C=C/c2ccco2)c(O)c1	Sm TGR inh 17.8µM, FMDV inh inconclusive
COc1ccc(-c2noc(CSc3nnc(C)n3-c3ccc(F)cc3)n2)cc1	none (no result: RE007 growth inh)
CCc1ccc(NC(=O)c2ccc3c(c2)CCN3S(C)(=O)=O)cc1	none (no result: Sm TGR inh)
O=C(O)c1cccc(S(=O)(=O)Nc2ccc([N+](=O)[O-])cc2O)c1	none
CCCCN(CC)CCCNC(=O)c1ccc2c(c1)NC(=O)CN2C	Sm TGR inh 22µM (no result: RE007 growth inh)
COc1ccc(N2C(=O)CSC23C(=O)N(CC(=O)NCc2ccccc2)c2ccccc23)cc1 (centres undefined)	none (no result: RE007 growth inh)
COC(=O)C1OC2(OC1C(=O)OC)c1ccccc1-c1ccccc12 (centres undefined)	none
O=C(O)c1ccc(/C=C2\SC(=S)N(Nc3ccccc3)C2=O)cc1	Sm TGR inh 3.2µM
N#CC1(C#N)CC(C=O)=C(N)C1(C#N)CC(=O)c1ccc(F)cc1 (centres undefined)	Sm TGR inh 20µM
Cc1c(CC(C)(C)C(=O)O)n(Cc2ccc(Cl)cc2)c2ccc(F)cc12	none (no result: RE007 growth inh, Sm TGR inh, TbPYK inhibitor)
CC(C)C(NS(C)(=O)=O)c1nnc2n1CCN(Cc1cccc3ncccc13)CC2 (centres undefined)	none (no result: RE007 growth inh, Sm TGR inh, TbPYK inhibitor)
O=c1c2ccccc2nc(/C=C/c2cc(Br)ccc2O)n1CCCO	FMDV inh 25µM
C[C@H]1CC[C@]2(NC1)O[C@H]1C[C@H]3[C@@H]4CC[C@H]5C[C@@H](O[C@@H]6O[C@H](CO)[C@H](O[C@@H]7O[C@H](CO)[C@@H](O)[C@H](O[C@@H]8OC[C@@H](O)[C@H](O)[C@H]8O)[C@H]7O[C@@H]7O[C@H](CO)[C@@H](O)[C@H](O)[C@H]7O)[C@H](O)[C@H]6O)CC[C@]5(C)[C@H]4CC[C@]3(C)[C@H]1[C@@H]2C	FMDV inh 25µM (no result: RE007 growth inh, Sm TGR inh, TbPYK inhibitor)
COc1cc(NC(=O)CN(C)S(=O)(=O)c2ccc3c(c2)CCCC(=O)N3)cc(OC)c1OC	none (no result: RE007 growth inh)
Cc1ccc(-c2csc3nc(C)n(-n4c(C)ccc4C)c(=O)c23)o1	Sm TGR inh 6.31µM
Cc1ccc(CNC(=O)Nc2ccc(F)cc2F)n1C	Sm TGR inh 31.6µM
O=C(NCC1Cc2cc(F)cc(-c3cnccn3)c2O1)c1cccc(-c2ccccc2F)c1 (centres undefined)	none (no result: RE007 growth inh, Sm TGR inh, TbPYK inhibitor)
O=C(CCC1CCCC1)N1CCc2c([nH]c3ccccc23)C1c1ccc(Cl)cc1 (centres undefined)	none (no result: RE007 growth inh)
COC(=O)c1cc(CNC(=O)c2ccccn2)cc(NC(=O)c2ccccc2OC)c1	none (no result: RE007 growth inh, Sm TGR inh, TbPYK inhibitor)
CN(C)S(=O)(=O)c1ccc(C(=O)Oc2cc(=O)[nH]c3ccccc23)cc1	Sm TGR inh 20µM
CCOC(=O)N1CCN(c2cc(N(C)CCO)c([N+](=O)[O-])c3nonc23)CC1	Sm TGR inh 35µM
COc1ccc(OCc2nnc(SCC(=O)NCc3ccco3)o2)cc1	none
O=C(NCc1ccco1)C12CC3CC(C1)CC(C(=O)NCc1ccco1)(C3)C2	Sm TGR inh 40µM
Cc1ccc(N=Cc2cc(Cc3ccccc3Cl)cc([N+](=O)[O-])c2O)c(O)c1	Sm TGR inh 11.2µM
S=c1[nH]nc(COc2ccc(Cl)cc2)n1-c1ccccc1	TbPYK inhibitor 8.9µM
Cc1ccc2nc(SCC(=O)NCC3Cc4cccc(-c5nc(C)cnc5C)c4O3)[nH]c2c1 (centres undefined)	none (no result: RE007 growth inh, Sm TGR inh, TbPYK inhibitor)
COc1cccc(C2/C(=C(/O)c3ccc(C)cc3)C(=O)C(=O)N2Cc2ccco2)c1 (centres undefined)	none
CCS(=O)(=O)Nc1cccc(C2=NN(S(=O)(=O)c3ccccc3)C(c3ccco3)C2)c1 (centres undefined)	Sm TGR inh 28.2µM
O=C(/C=C\c1ccco1)NC(=S)Nc1ccccc1O	Sm TGR inh 8.91µM
CC1CCc2c(sc(NC(=O)Cn3nc(C(=O)O)c4ccccc4c3=O)c2C#N)C1 (centres undefined)	Sm TGR inh 28.2µM
Cc1c(NC(=O)c2csc3c2CCCC3)c(=O)n(-c2ccccc2)n1C	none
COc1ccc(O)c(CN2CCC3(CCC(CNC(=O)c4ccco4)O3)CC2)c1 (centres undefined)	none (no result: RE007 growth inh, Sm TGR inh, TbPYK inhibitor)
Cc1[nH]nc(C(F)(F)F)c1N=NN1CCOCC1	FMDV inh 20µM (no result: Sm TGR inh)
O=C(c1ccc(Br)o1)N1N=C(c2ccc(Cl)cc2)CC1c1ccco1 (centres undefined)	Sm TGR inh 44.7µM
COc1cccc(OCc2cc(C3Nc4ccccc4C(=O)N3Cc3ccco3)ccc2OC)c1 (centres undefined)	Sm TGR inh 18µM
Cc1ccc2[nH]c3c(c2c1)CCCC3C(N)=O (centres undefined)	none
O=C1NC(=Nc2ccc(O)cc2)S/C1=C\C=C\c1ccco1	Sm TGR inh 14.1µM
Cc1c(C(=O)N2CC3CCC2C3)sc2ncnc(NCc3ccco3)c12 (centres undefined)	none (no result: RE007 growth inh, Sm TGR inh, TbPYK inhibitor)
Cc1c(C(=O)NCCc2cccnc2)cnn1-c1nccc(-c2ccccc2F)n1	none (no result: RE007 growth inh, Sm TGR inh, TbPYK inhibitor)
CCC1(c2cnc[nH]2)Cc2ccccc2C1	none (no result: RE007 growth inh, Sm TGR inh, FMDV inh)
CC(C)(C)C(=O)/C(=C\c1ccc([N+](=O)[O-])cc1)n1cncn1	Sm TGR inh 2.2µM (no result: RE007 growth inh, TbPYK inhibitor, FMDV inh)
Cc1ccc(C(=O)CSc2nc(-c3ccccc3)nc3c2CCCC3)cc1	none (no result: RE007 growth inh)
O=C(CCc1ccccc1)NC(=S)Nc1ccccc1Br	RE007 growth inh inconclusive, Sm TGR inh inconclusive
